According to PubChem BioAssay (NCATS):
Inconclusive results are not listed. Calls of active or inactive are those of the source. Calls come from the whole dose curve; as a rule, active = well fitted curve in the direction sought with a large enough effect; inconclusive = small, poorly fitted or top-dose-only effect, or another doubt; inactive = no such curve, though single readings can be large; an effect the other way counts as inactive or inconclusive.

Experiments:
[1] = qHTS of pediatric cancer cell lines to identify multiple opportunities for drug repurposing: Primary screen for Rh18 cells (AID 1347102); note: nearly all actives have a fitted effect of over 65% in size; note: potency is the fitted concentration of half-maximal effect
How it was run: (§1)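 Cells (500-1,000/well) rested 5 h, then received compounds for 48 h; metabolically active cells were measured by CellTiter-Glo luminescence. Final concentrations spanned up to 46 µM (MIPE, 11-point) or 0.59 nM-46 µM (NPC, 8-point) in primary screens, 11-point in follow-ups.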

[2] = qHTS of pediatric cancer cell lines to identify multiple opportunities for drug repurposing: Primary screen for OHS-50 cells (AID 1347103); note: nearly all actives have a fitted effect of over 40% in size; note: potency is the fitted concentration of half-maximal effect
How it was run: as §1

[3] = qHTS of pediatric cancer cell lines to identify multiple opportunities for drug repurposing: Primary screen for RD cells (AID 1347104); note: nearly all actives have a fitted effect of over 55% in size; note: potency is the fitted concentration of half-maximal effect
How it was run: (§2)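 Primary screen of approved and investigational compounds on cells in growth media at 37 degrees C, 5% CO2. MIPE set at 11-point and NPC set at 8-point dilutions; viability scored by ATP-based luminescence at 48 hours.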

[4] = qHTS of pediatric cancer cell lines to identify multiple opportunities for drug repurposing: Primary screen for MG 63 (6-TG R) cells (AID 1347105); note: nearly all actives have a fitted effect of over 50% in size; note: potency is the fitted concentration of half-maximal effect
How it was run: as §2

[5] = qHTS of pediatric cancer cell lines to identify multiple opportunities for drug repurposing: Primary screen for Rh30 cells (AID 1347107); note: nearly all actives have a fitted effect of over 75% in size; note: potency is the fitted concentration of half-maximal effect
How it was run: as §1

[6] = qHTS of pediatric cancer cell lines to identify multiple opportunities for drug repurposing: Primary screen for Rh41 cells (AID 1347108); note: nearly all actives have a fitted effect of over 70% in size; note: potency is the fitted concentration of half-maximal effect;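 for activity change, negative = cytotoxic: luminescence drop marks cytotoxic hits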
How it was run: as §2

[7] = qHTS of pediatric cancer cell lines to identify multiple opportunities for drug repurposing: Primary screen for control Hh wild type fibroblast cells (AID 1347106); note: nearly all actives have a fitted effect of over 55% in size; note: potency is the fitted concentration of half-maximal effect;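 for activity change, negative = cytotoxic: a drop in luminescence marks cytotoxicity and a rise apparent proliferation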
How it was run: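 Viability after 48 h compound treatment at 37C, 500-1,000 cells/well, read as ATP luminescence with CellTiter-Glo. Primary screens used 11-point (MIPE, 0.78 nM-46 µM) or 8-point (NPC, 0.59 nM-46 µM) final concentrations; follow-up screens used 11-point dilutions.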

[8] = qHTS of pediatric cancer cell lines to identify multiple opportunities for drug repurposing: Confirmatory screen for A673 cells (AID 1347110);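 note: cells exposed to compound for 48 h before the viability read; nearly all actives have a fitted effect of over 65% in size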; note: potency is the fitted concentration of half-maximal effect
How it was run: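 qHTS titration format: primary MIPE 0.78 nM-46 µM (11 pts), NPC 0.59 nM-46 µM; confirmation 11 pts. 48 h, CTG luminescence.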

[9] = qHTS of pediatric cancer cell lines to identify multiple opportunities for drug repurposing: Confirmatory screen for SK-N-MC cells (AID 1347111);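 note: cells exposed to compound for 48 h before the readout; nearly all actives have a fitted effect of over 70% in size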; note: potency is the fitted concentration of half-maximal effect
How it was run: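 Seed 500-1,000 cells/well; rest 5 h at 37 degrees C. Pin-transfer compounds, 11-point titration. Incubate 48 h. Add CellTiter-Glo, 15 min RT, read luminescence.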

[10] = qHTS of pediatric cancer cell lines to identify multiple opportunities for drug repurposing: Confirmatory screen for BT-12 cells (AID 1347112); note: nearly all actives have a fitted effect of over 55% in size; note: potency is the fitted concentration of half-maximal effect
How it was run: as §1

[11] = qHTS of pediatric cancer cell lines to identify multiple opportunities for drug repurposing: Confirmatory screen for DAOY cells (AID 1347114); note: nearly all actives have a fitted effect of over 65% in size; note: potency is the fitted concentration of half-maximal effect
How it was run: (§3)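 Viability measured as metabolically active cells via CellTiter-Glo luminescence following 48 hours of compound exposure, 11-point dilutions in confirmatory testing. 500-1,000 cells/well plated 5 hours before dosing; controls were DMSO and 2.3 µM bortezomib.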

[12] = qHTS of pediatric cancer cell lines to identify multiple opportunities for drug repurposing: Confirmatory screen for NB-EBc1 cells (AID 1347115);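 note: cells exposed to compound for 48 h before the viability read; nearly all actives have a fitted effect of over 45% in size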; note: potency is the fitted concentration of half-maximal effect
How it was run: as §1

[13] = qHTS of pediatric cancer cell lines to identify multiple opportunities for drug repurposing: Confirmatory screen for SJ-GBM2 cells (AID 1347116); note: nearly all actives have a fitted effect of over 60% in size
How it was run: as §3

[14] = qHTS of pediatric cancer cell lines to identify multiple opportunities for drug repurposing: Confirmatory screen for BT-37 cells (AID 1347117); conditions: BT-37 pediatric cancer cells, viability; activity change, negative = cytotoxic: at 45.9 µM (top of the series); note: nearly all actives have a fitted effect of over 55% in size; note: potency is the fitted concentration of half-maximal effect
How it was run: as §1

[15] = qHTS of pediatric cancer cell lines to identify multiple opportunities for drug repurposing: Confirmatory screen for MG 63 (6-TG R) cells (AID 1347119); note: nearly all actives have a fitted effect of over 55% in size; note: potency is the fitted concentration of half-maximal effect
How it was run: as §1

[16] = qHTS of pediatric cancer cell lines to identify multiple opportunities for drug repurposing: Confirmatory screen for control Hh wild type fibroblast cells (AID 1347121); note: nearly all actives have a fitted effect of over 70% in size; note: potency is the fitted concentration of half-maximal effect
How it was run: as §1

[17] = qHTS of pediatric cancer cell lines to identify multiple opportunities for drug repurposing: Confirmatory screen for NB1643 cells (AID 1347109); note: potency is the fitted concentration of half-maximal effect; nearly all actives have a fitted effect of over 45% in size
How it was run: as §1

[18] = qHTS of pediatric cancer cell lines to identify multiple opportunities for drug repurposing: Confirmatory screen for LAN-5 cells (AID 1347113); note: nearly all actives have a fitted effect of over 65% in size; note: potency is the fitted concentration of half-maximal effect
How it was run: as §1

[19] = qHTS of pediatric cancer cell lines to identify multiple opportunities for drug repurposing: Confirmatory screen for TC32 cells (AID 1347118); note: potency is the fitted concentration of half-maximal effect
How it was run: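 Luminescent CellTiter-Glo read-out of metabolically active TC32 cells after 48 h compound exposure. Primary: MIPE 11-point, 0.78 nM–46 µM; NPC 8-point, 0.59 nM–46 µM. Confirmatory: 11-point dilutions.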

[20] = qHTS of pediatric cancer cell lines to identify multiple opportunities for drug repurposing: Confirmatory screen for U-2 OS cells (AID 1347122); note: nearly all actives have a fitted effect of over 65% in size; note: potency is the fitted concentration of half-maximal effect
How it was run: as §1

Measured: Potency

Cc1cn([C@@H]2O[C@H](CO)[C@@H](O)[C@H]2F)c(=O)[nH]c1=O
inactive: [1] | [2] | [3] | [4] | [5] | [6]

O=C(C=CC=Cc1ccc2c(c1)OCO2)N1CCCCC1
active: [8] 16.5 µM | [9] 8.27 µM
not listed: [17] | [18] | [19] | [20]
inactive: all other assays above

Oc1cc2c(cc1O)C1c3ccc(O)c(O)c3OCC1(O)C2 (stereo unspecified)
inactive: [1] | [2] | [3] | [4] | [7] | [6]

OC[C@@H](O)[C@@H](O)[C@H](O)[C@@H](O)CO
inactive: [1] | [2] | [3] | [4] | [7] | [6]

CCC(C(=O)O)C1CCC(C)C(C(C)C(O)C(C)C(=O)C(CC)C2OC3(C=CC(O)[C@@]4(CC[C@](C)(C5CC[C@@](O)(CC)C(C)O5)O4)O3)C(C)CC2C)O1 (stereo partly specified)
inactive: [5] | [9] | [14] | [15]
active: [1] 5.9 µM | [2] 432 nM | [3] 4.18 µM | [4] 18.7 µM | [6] 3.72 µM | [17] 1.17 µM | [8] 5.85 µM | [10] 3.69 µM | [18] 1.17 µM | [11] 3.29 µM

CC(C)C[C@H](NC(=O)[C@@H](NC(=O)c1cccc(-c2ccccc2)n1)[C@@H](C)O)B(O)O
active: [1] 0.0469 µM | [2] 432 nM | [3] 0.118 µM | [4] 0.0296 µM | [7] 209 nM | [5] 372 nM | [6] 0.0935 µM | [8] 0.0737 µM | [9] 0.0147 µM | [10] 0.0827 µM | [18] 0.0369 µM | [11] 0.0369 µM | [12] 58.5 nM | [14] 73.7 nM | [19] 0.0585 µM | [15] 0.0165 µM | [16] 20.8 µM | [20] 0.0369 µM

CCOC(=O)C=C[C@H](C[C@@H]1CCNC1=O)NC(=O)[C@@H](CC(=O)[C@@H](NC(=O)c1cc(C)on1)C(C)C)Cc1ccc(F)cc1
inactive: [1] | [2] | [3] | [4] | [5] | [6]

C[C@H]1[C@@H](OC(=O)CCC(=O)O)O[C@@H]2O[C@@]3(C)CC[C@@H]4[C@H](C)CC[C@@H]1[C@@]24OO3
inactive: [7] | [16]
active: [1] 14.8 µM | [2] 1090 nM | [3] 1.66 µM | [4] 18.7 µM | [6] 2.35 µM | [17] 14.7 µM | [8] 2.33 µM | [9] 3.29 µM | [18] 16.5 µM | [11] 23.3 µM | [12] 5220 nM | [14] 3690 nM | [19] 9.27 µM | [15] 20.8 µM | [20] 13.1 µM

OCc1ccccc1O[C@@H]1O[C@H](CO)[C@H](O)[C@H](O)[C@H]1O
inactive: [1] | [2] | [3] | [4] | [5] | [6]

CN[C@H]1[C@@H](O)[C@@H]2O[C@@H]3O[C@H](C)CC(=O)[C@]3(O)O[C@@H]2[C@@H](NC)[C@H]1O
active: [1] 1.18 µM | [2] 432 nM | [3] 0.59 µM | [4] 9.35 µM | [7] 3720 nM | [5] 296 nM | [6] 1.18 µM
not listed: [9] | [13] | [15] | [17] | [19]
inactive: all other assays above

NC(=O)Nc1sc(-c2ccc(F)cc2)cc1C(N)=O
inactive: [7] | [10] | [11] | [13] | [16]
active: [1] 5.26 µM | [2] 432 nM | [3] 1.66 µM | [4] 0.59 µM | [6] 1.05 µM | [8] 6.57 µM | [9] 8.27 µM | [19] 5.22 µM | [15] 11.7 µM

Cn1cnc(=N)c2[nH]cnc21
active: [1] 0.264 µM | [2] 109 nM | [3] 0.935 µM | [4] 1.48 µM | [5] 14800 nM | [6] 0.469 µM
not listed: [13] | [17] | [20]
inactive: all other assays above
